Structures are written as SMILES. Records with an inconclusive call do not appear. The source made the active and inactive calls. The calls were made as follows: active = hit-call score of the fitted dose curve at least 0.9, where 1 is the maximum; inconclusive = response in the unintended direction; inactive = score below 0.9.

Chain of Cytochrome P450 3A4 (Homo sapiens) (P08684 whole entry, looked up): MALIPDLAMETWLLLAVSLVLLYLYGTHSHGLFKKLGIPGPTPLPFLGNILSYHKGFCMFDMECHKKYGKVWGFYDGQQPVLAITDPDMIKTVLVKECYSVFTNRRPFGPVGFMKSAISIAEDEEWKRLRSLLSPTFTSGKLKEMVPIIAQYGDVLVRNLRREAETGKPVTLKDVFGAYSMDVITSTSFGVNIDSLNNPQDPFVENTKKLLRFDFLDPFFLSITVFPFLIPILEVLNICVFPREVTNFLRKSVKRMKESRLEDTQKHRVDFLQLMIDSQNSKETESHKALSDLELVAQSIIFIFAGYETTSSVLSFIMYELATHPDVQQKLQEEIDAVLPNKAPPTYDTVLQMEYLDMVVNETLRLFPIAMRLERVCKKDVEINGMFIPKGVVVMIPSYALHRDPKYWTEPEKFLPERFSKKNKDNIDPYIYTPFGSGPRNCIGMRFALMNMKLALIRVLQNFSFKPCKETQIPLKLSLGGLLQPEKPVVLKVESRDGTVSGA

In this test the target is Cytochrome P450 3A4 (Homo sapiens) (UniProt P08684). Kind of test: NVS_ADME_hCYP3A4: NovaScreen (NVS) CYP450-related Enzyme Activity (ADME) Assay for human CYP3A4 (AID 2283110). The method, then:
NVS_ADME_hCYP3A4 is a biochemical, single-readout assay that uses extracted gene-proteins from insect cells in a cell-free assay. Measurements were taken 0.33 hour after chemical dosing in a 96-well plate.NVS_ADME_hCYP3A4 is one of one assay component(s) measured or calculated from the NVS_ADME_hCYP3A4 assay. It is designed to make measurements of enzyme activity, a form of enzyme reporter, as detected with fluorescence intensity signals by Fluorescence technology.Data from the assay component NVS_ADME_hCYP3A4 was analyzed into 1 assay endpoint. This assay endpoint, NVS_ADME_hCYP3A4, was analyzed in the positive analysis fitting direction relative to Acetonitrile as the negative control and baseline of activity. Using a type of enzyme reporter, loss-of-signal activity can be used to understand changes in the enzymatic activity as they relate to the gene CYP3A4. Furthermore, this assay endpoint can be referred to as a primary readout, because this assay has produced multiple assay endpoints where this one serves a enzymatic activity function. To generalize the intended target to other relatable targets, this assay endpoint is annotated to the cyp intended target family, where the subfamily is xenobiotic metabolism.
Binding assays used specific radioligands (tritiated, iodinated) with non-radioactive competitive displacement ligands in agonist or antagonist protocols (as indicated) and various reference compounds and inhibitors to titrate specific binding to receptors and transporters. Most enzyme assays (CYPs, kinases, phosphatases, proteases, HDACs) used recombinant protein and specific substrates (fluorescence mostly, some colorimetric and radioactive) and inhibitors, followed by a biochemical separation of substrate and product. All assays for the biochemical HTS were initially run in duplicate at a single concentration (10 uM for CYP450 assays and 25 uM for all others). […] Each assay was run with positive and negative controls, and concurrent controls on every plate. The follow-up (secondary) screen tested active chemical-pairs in concentration series, as well as a few additional assays not tested in the primary screen, some selected negative inactives, and several cases re-run in the concentration series for confirmatory purposes.
`CCCCCCCCOC(=O)c1cc(O)c(O)c(O)c1`: the concentration at half-maximal activity (AC50) was 15.4 µM (active).

For the molecule `Cc1oc2c(NC(=O)c3c(Cl)cccc3Cl)cccc2c1C(C)(C)O`, the AC50 is 7.44 µM (active).

As to `CCN(CC)C(=O)c1cc(S(=O)(=O)Cc2ccccc2)c(N2CCC(c3ccccc3)CC2)cc1N(CC)CCN(C)C`, the AC50 is 4.11 µM (active).

Regarding `CCCOC(=O)c1cc(O)c(O)c(O)c1`, the result was inactive.

`CCN(Cc1cccnc1)C(=O)c1cccc(Cl)c1[C@]1(C)C(=O)N(Cc2ccc(OC)cc2OC)c2ccc(Cl)cc21`: the AC50 was 3.58 µM (active).

`NCc1cccc(C2CCN(C(=O)c3ccc(C#Cc4ccccc4F)o3)CC2)c1`: the AC50 was 10 µM (active).

For the molecule `Cc1occc1C(=O)Nc1ccc(C(=O)N2CCC(F)(F)/C(=C\C(=O)N3CCC(N4CCCCC4)CC3)c3ccccc32)cc1`, the result was inactive.

On to `O=C1c2ccccc2C(=O)N1CCc1noc(-c2ccc(CN3CCCCCC3)s2)n1`, for which the outcome was inactive.

Consider `COc1ccc2cc(S(=O)(=O)N[C@H](CC(=O)N[C@H](Cc3ccc(CN4[C@H](C)CCC[C@@H]4C)cc3)C(=O)N(C)C(C)C)c3ccc4c(c3)OCO4)ccc2c1`, for which the AC50 is 0.861 µM (active).

As to `CC[C@H](NC(=O)c1cc(F)ccc1NS(=O)(=O)c1cccc2cccnc12)c1ccccc1`, the molecule was called inactive.

`CCOC(=O)O[C@H](C)OC(=O)c1ccc2c(c1)cc(C(=O)NC1CCN(C(C)C)CC1)n2Cc1cc(-c2ccc(Cl)s2)on1`: the half-maximal activity concentration (AC50) is 9.45 µM (active).

For the molecule `CN(C)C(=O)C1(N2CCCCC2)CCN(CC[C@@]2(c3ccc(Cl)c(Cl)c3)CN(C(=O)c3ccccc3)CCO2)CC1`, the AC50 was 0.586 µM (active).

By AC50 is commonly meant the midpoint of the concentration-response curve, whichever way the signal moves.
